Experimental data reported in PubChem BioAssay (NCATS).
“And” between values parts separate entries of the source, which are not always exact repeats. Equal values may be shown once. Results filed as inconclusive are left out. Values without a mark were called inactive. The source made the active and inactive calls. Calls come from the whole dose curve; as a rule, active = well fitted cell-killing curve with a large enough effect; inconclusive = small, poorly fitted or top-dose-only effect; inactive = flat fitted curve, though single readings scatter.

test: Cell Viability - LYMP2-023 (AID 975); conditions: LYMP2-023 lymphoblastoid cell viability; series mostly up to 92.2 µM; activity change, negative = cytotoxicity: at the top concentration; note: nearly all actives have a fitted effect of over 55% in size;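 for activity change, negative = cytotoxicity: plate controls were DMSO only for no effect and 92 µM tetraoctylammonium bromide control for full effect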
From the text: NIH Chemical Genomics Center [NCGC]
NIH Molecular Libraries Screening Centers Network [MLSCN]
National Institutes of Environmental Health Sciences [NIEHS]
National Toxicology Program [NTP]
We have developed a 1536-well cell-based assay for quantitative high throughput screening (qHTS) against a number of cell lines to determine in vitro cytotoxicity of small molecules. This particular assay uses a human lymphoblastoid cell line (LYMP2-023) purchased from Coriell Institute for Medical Research.
NCGC Assay Protocol Summary:
The CellTiter-Glo luminescent cell viability assay (Promega) is a homogeneous method to measure the number of viable cells in culture. The end point readout of this assay is based on quantitation of intracellular ATP, an indicator of metabolic activity, using the luciferase reaction. Luciferase catalyzes the oxidation of beetle Luciferin to oxyluciferin and light in the presence of ATP. The luminescent signal is proportional to amount of ATP present.
Using the CellTiter-Glo luminescent cell viability assay, the amount of cellular ATP was measured in the lymphoblastoid cell line with complete culture medium following compound treatment for 24 hours. The assay was performed in opaque white Kalypsys 1536-well plates. In the screen, tetraoctylammonium bromide was used as positive control. Library compounds were measured for their ability to cause acute toxicity in the cell line, as reflected by a decrease in intracellular ATP levels, in a concentration-dependent manner. […] AC50 values were determined from concentration-response data modeled with the standard Hill equation.
qHTS protocol for CellTiter Glo lymphoblastoid cellular assay
[Step] [Parameter] [Value] [Description]
1. Reagent; 5 uL; 2500 lymphoblastoid cells/well
2. Time; 5 hr; 37 C incubation
4. Controls; 23 nL; Tetraoctylammonium bromide 6.4pM to 92 uM
5. Time; 24 hr; 37 C incubation
6. Reagent; 5 uL; CellTiter Glo reagent
7. Time; 30 min; Room Temperature
8. Detection; Luminescence; Viewlux plate reader
Keywords: cell viability, cytotoxicity, lymphoblastoid cell line, luminescence, NTPHTS, NTPHTS_NCGC, NIEHS, DSSTox, MLSMR, MLSCN, NIH Roadmap, qHTS, NCGC
Potency is the fitted concentration of half-maximal effect.

Point of comparison: `CC(C)=CCCC(C)CCO` (stereo not given), “activity change, negative = cytotoxicity” value -1.32%. Against it:
- CCO[Si](CCCN)(OCC)OCC — lower, -2.11%
- C/C=C\c1ccc(OC)cc1 — lower, -3.16%
- CCCCCCCCCCCCCCC1CO1 (stereo not given) — lower, -6.29%
- O=C(/C=C/c1ccc(O)c(O)c1)O[C@@H](C(=O)O)[C@@H](OC(=O)/C=C/c1ccc(O)c(O)c1)C(=O)O — higher, 1.47%
- O=C(O)c1ccccc1C(c1ccc(O)cc1)c1ccc(O)cc1 — higher, 2.4%
- COc1cc(/C=C/c2ccccc2)oc(=O)c1 — lower, -3.67%
- CCCCCCCCCCCCCC(=O)O — lower, -12%
- Clc1cc(Cl)c(Cl)cc1Cl — lower, -2.7%
- CC12CCC(CC1=O)C2(C)C (stereo not given) — lower, -1.42%
- O=S(=O)(O)c1ccccc1 — lower, -2.15%
- O[C@@H]([C@H](O)[C@@H](O)CBr)[C@@H](O)CBr — higher, -0.478%
- Nc1ccc(S(=O)(=O)O)cc1 — lower, -5.37%
- COC(=O)CCCCC(=O)OC — lower, -7.34%
- CCCN(CCC)C(=O)SCC — lower, -6.88%
- CC(=O)OC/C=C(\C)CCC=C(C)C — higher, -0.611%
- COc1ccc2nc(N)sc2c1 — lower, -1.42%
- Cc1c(N=C=O)cccc1N=C=O — lower, -1.71%
- COCC(=O)O — lower, -2.95%
- C[C@H](CCC(=O)O)[C@H]1CC[C@H]2[C@@H]3CC[C@@H]4C[C@H](O)CC[C@]4(C)[C@H]3CC[C@]12C — higher, 0.949%
- c1ccc2scnc2c1 — higher, 4.67%
- C=Cc1ccccc1Cl — higher, 0.898%
- c1ccc2c(c1)[nH]c1ccccc12 — lower, -4.7%
- Nc1ccc(Cl)cc1Cl — lower, -3.23%
- Cc1cccc([N+](=O)[O-])c1C — lower, -1.76%
- C=CC(=C)CCC=C(C)C — lower, -2.4%
- O=C1c2ccccc2C(=O)C1c1ccc2ccccc2n1 — lower, -15%
- O=[N+]([O-])c1cccc(Cl)c1Cl — lower, -5.99%
- COc1ccc(/C=C/c2cc(OC)cc(=O)o2)cc1 — lower, -1.53%
- CC1(C)CC(N=C=O)CC(C)(CN=C=O)C1 (stereo not given) — higher, 1.73%
- O=C(O)c1ccccc1 — higher, 6.7%
- c1ccc2c(c1)c1cccc3ccc4cccc2c4c31 — higher, -0.665%
- Clc1cc(Cl)c(Cl)c(Cl)c1Cl — lower, -6.11%
- COc1c2ccoc2cc2oc(=O)ccc12 — higher, 2.94%
- C=C(C)C1CC=C(C)C(O)C1 (stereo not given) — higher, 1.47%

With `CCCCOCCO` the Potency was “inactive”.
For `CC1=CC(C)(C)Nc2ccccc21`, the Potency was “inactive”.
In the case of `C=CC(=O)OCCOCCOCCOCCOC(=O)C=C`, the Potency is reported as 25.1 µM (active) and 31.6 µM (active).
In the case of `CCCCCCCCCCCC(=O)O`, the Potency is reported as “inactive”.
In the case of `CCCCC(CC)CN` (stereo not given), the Potency is reported as “inactive”.
